Most compounds without a hit are left out; they make up all but 20% or so of the library.
Pf growth 96h – P. falciparum growth inhibition at 96 hour, primary screen for plastid delayed-death inhibitors; P. falciparum luciferase reporter growth, 96 h; Potency, µM (series often up to 28.7 µM), most hits filed as inhibitors; actives 6.9% (n = 320,000); AID 504834
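P. falciparum expressing integrated firefly luciferase grown in erythrocytes (2% hematocrit, 0.05% parasitemia final) with compounds for 96 hours at 37 C, 5% CO2. Growth inhibition read as loss of luminescence after adding luciferase detection reagent.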
HCMV antiviral – human cytomegalovirus inhibition. actives 4.5% (n = 410,000). AID 1259415. activity change, negative = inhibition, % at 57.5 µM. HFF cells, HCMV-luciferase reporter, 72 h; active compounds read low; in the data active means activity change below about -60%; inconclusive means no clear call, values can overlap the other calls; inactive means above about -39%
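Inhibition of viral replication was scored as loss of reporter luminescence in HFFs infected with HCMV-luciferase (MOI 1 PFU/cell) for 72 h; compounds tested at 2 doses, normalized to buffer and Salinomycin controls.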
Pf growth 48h – inhibits P. falciparum growth in the first generation, 48 h. P. falciparum luciferase growth in erythrocytes, 48 h. Potency, µM (titrated, usually from 28.7 µM), most hits filed as inhibitors. actives 5.9% (n = 310,000)
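Luciferase-expressing parasites in RBCs, 2% Hct / 0.1% parasitemia final; RPMI 1640 + 0.5% Albumax; 37 C, 5% CO2, one generation; luminescence read-out, lower signal = inhibition.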
Shiga toxin inh – blocks Shiga toxin action in Vero cells; Vero cells, Shiga toxin protein synthesis inhibition reporter; inhibition, % at 38.7 µM; actives 9.2% (n = 290,000); in the data active means inhibition mostly above about 28%, no sharp cut-off; inactive means mostly below about 43%
CHX counter – counter-screen hit for Shiga toxin inhibitors, cycloheximide | cell reporter, cycloheximide protein synthesis inhibition counterscreen | max response, % | actives 12% (n = 300,000) | AID 2314; in the data active means max response mostly above about 13%, no sharp cut-off; inactive means mostly below about 14%; further: read at 38.3 µM for the half of the compounds with a filed dose
A number is an active result; . = inactive; ? = inconclusive; / = no result given; + = active, no number; ! = a repeat was not active; [ ] = remark or other dose. Unless noted, the call rests on the fitted dose curve; in most records, active means well fitted inhibition curve with a large enough effect; inconclusive means small, poorly fitted or top-dose-only effect, or another doubt; inactive means no such curve, though single readings can be large or run the other way.

SMILES	Pf growth 96h	HCMV antiviral	Pf growth 48h	Shiga toxin inh	CHX counter
CCOC(=O)c1c(C)[nH]c(C(=O)COC(=O)c2ccco2)c1C	/	.	/	/	/
O=C(Cc1ccc([N+](=O)[O-])cc1)Nc1cccc(C(=O)N2CCCC2)c1	/	.	/	/	/
CCOc1ccc(CNC(=O)C2CCN(S(=O)(=O)c3cn(C)cn3)CC2)cc1OC	/	.	/	/	/
COc1ccc(S(=O)(=O)c2cn(CC(=O)Nc3ccccc3)c3ccc(Cl)cc3c2=O)cc1	/	.	/	/	/
O=[N+]([O-])c1ccccc1S(=O)(=O)NC1CCCC1	?	.	.	.	.
O=C(CSc1nc2ccccc2c(=O)n1-c1ccccc1Cl)Nc1cccc(S(=O)(=O)N2CCOCC2)c1	.	.	?	.	.
CCCn1c(=O)c2sccc2n2c(CCCC(=O)NCc3cccnc3)nnc12	.	.	.	.	.
Cc1noc(C)c1CSc1ncnc2ccccc12	/	.	/	.	.
COC(c1ccccc1)c1nnc(CCC(=O)N(C)CCOc2ccccc2)o1 (stereo not given)	.	.	.	59	28
Cc1ccc2nc(N(CCCN(C)C)C(=O)c3ccco3)sc2c1	.	.	.	.	.
Cc1ccc(CN2CCN(CC(=O)N3CCc4ccccc4C3)C2=O)cc1	17µM	/	.	.	.
N/C(=N\OC(=O)c1ccco1)c1ccccc1	.	.	.	+	32
COc1ccc(/C=C/CN2CCC(CO)(Cc3ccccc3Cl)CC2)cc1	?	-70	?	.	.
CCCc1c(OCCCCc2nn[nH]n2)ccc(C(C)=O)c1O	11µM!	.	?	.	.
COc1cc(-c2cc(NC(C)=O)c3ncc(-c4ccccc4)n3c2)cc(OC)c1OC	/	.	/	/	/
CC1CCN(C(C(=O)NC2CCCCC2)c2cc3c(cc2[N+](=O)[O-])OCO3)CC1 (stereo not given)	.	.	9.3µM	.	.
Cc1ccc(N2CCN(C(=O)Nc3cccc([N+](=O)[O-])c3)CC2C)cc1 (stereo not given)	?	-65	?	.	.
COc1cc(/C=N/NC(=O)c2cc(-c3cccs3)nc3ccccc23)ccc1O	?	.	?	45	.
COCCNC(=O)C1(C)Cc2c(-c3ccc4c(c3)OCO4)ccnc2O1 (stereo not given)	/	.	/	/	/
CC1CCC2(CC1)NC(=O)N(CC(=O)Nc1ccc3c(c1)OCCO3)C2=O (stereo not given)	.	.	.	71	41
Cc1ccc(S(=O)(=O)N2CCC(C(=O)NC3CC3)CC2)cc1	.	.	2.33µM	.	.
O=C(Nc1ccc(F)cc1F)NC1CCCCCCC1	.	.	.	96	37
CN1C(=O)c2ccccc2NC(=O)[C@]12O[C@@H]2c1ccccc1	.	.	.	.	.
CCc1ccc(NC(=S)NC2CC3CCCC(C2)N3Cc2cccs2)cc1 (stereo not given)	2.1µM	.	?	.	.
CCOC(=O)c1ccc(N2Cc3cc(C)c(C)cc3C2)cc1O	.	/	.	.	19
SMILES	Pf growth 96h	HCMV antiviral	Pf growth 48h	Shiga toxin inh	CHX counter
CCOC(=O)CSc1ccc(-c2nc3ccccc3[nH]2)cn1	/	.	.	.	.
Cc1ccc(-n2nc3c(=O)n(CC(=O)NCCC(C)C)nc(C)c3c2C)cc1	/	.	/	/	/
CSc1nc(N)c(N=Nc2ccc([As](=O)(O)O)cc2)c(=O)[nH]1	?	.	2.6µM	.	.
CCC(C)NC(=O)c1nn(-c2ccc(C)cc2)c(=O)n(C)c1=O (stereo not given)	/	.	/	/	/
Cc1ccc(-n2c(C)cc(=O)cc2C)c(C)c1	.	.	?	.	.
CC(C)(C)OC(=O)N1CCC(c2c(C(=O)NCc3ccccc3)cnn2-c2cccc(F)c2)CC1	/	.	/	/	/
O=[N+]([O-])c1ccccc1/C=N\Nc1nccs1	?	.	.	.	.
CN(C)c1ccc(S(=O)(=O)NCC(=O)NCCC2=CCCCC2)cc1[N+](=O)[O-]	?	.	11.7µM	/	/
COc1cccc(-n2nnc3c(=O)n(Cc4cccc(F)c4)cnc32)c1	?	.	.	.	.
COc1ccc(-c2onc(C)c2C)cc1S(=O)(=O)NC1CCC(C)CC1 (stereo not given)	/	.	/	/	/
COCCCC1CCN(C(=O)C2CCC(=O)N(CCc3ccccc3)C2)CC1 (stereo not given)	.	.	?	56	46
COc1cc(C(CC(=O)Nc2ccc(Br)cn2)N2Cc3ccccc3C2=O)cc(OC)c1OC (stereo not given)	/	.	/	/	/
CCN1CCN(c2ccc(S(=O)(=O)N3CCCCC3)cc2NC(=O)c2ccc([N+](=O)[O-])o2)CC1	8.3µM	.	13µM	/	/
Cc1ccc(/C=C2\C(=O)Nc3ccccc32)o1	.	.	.	.	17.5
COc1ccc(/C=N/NS(=O)(=O)c2ccc(C)cc2)cc1OC(=O)c1ccccc1	.	.	.	.	.
CN(C)c1ccc(-c2ccnc3c2CC(C)(C(=O)NCC2CCOCC2)O3)cc1 (stereo not given)	/	.	/	/	/
CCOC(=O)C1CCN(C(=O)c2cccc(NS(=O)(=O)c3ccc(F)c(F)c3)c2)CC1	?	.	?	.	.
CCCCC(CC)C(=O)Nc1cc(C(=O)NCc2ccc(C)cc2)ccc1N1CCC2(CC1)CC(c1ccccc1)=NO2 (stereo not given)	2.1µM	.	3.3µM	.	.
Cc1ccc2nc3c(cc(C#N)c(=N)n3Cc3cccnc3)c(=O)n2c1	?	/	.	.	.
O=C(Nc1c2c(nn1-c1ccccc1)CS(=O)(=O)C2)c1ccccc1C(F)(F)F	.	.	.	.	.
O=c1[nH]ccc2c([N+](=O)[O-])cccc12	.	.	.	.	.
CC1CCC(C(C)C)C(OC(=O)COC(=O)c2cccn2C)C1 (stereo not given)	.[5.75 µM]	?	?	.	.
CCCN(C(=O)c1ccco1)c1nnc(-c2cccc(C)c2)s1	.	.	.	72	61
Cn1cc(CN2CCCC(C(=O)c3cc(F)ccc3F)C2)c2ccccc21 (stereo not given)	?	.	?	.	.
O=C1NCCOc2ccccc21	/	.	/	/	/
SMILES	Pf growth 96h	HCMV antiviral	Pf growth 48h	Shiga toxin inh	CHX counter
CC(Sc1nncn1C)C(=O)Nc1nnc(-c2ccccc2)s1 (stereo not given)	.	.	.	46	23
COc1ccc2nc(N(Cc3ccccc3)C(=O)CCNC(C)=O)sc2c1	.	/	.	44	.
CCCCCCN1CCN(C2CN(CCCC)S(=O)(=O)C2)CC1 (stereo not given)	/	.	/	/	/
CCN(CC)S(=O)(=O)c1ccc2c(c1)nc(CN(C)C(=O)c1cccc(Cl)c1)n2C	/	.	/	/	/
O=c1c(/C=N/N2CCOCC2)c(O)n(-c2ccccc2)c(=S)n1-c1ccccc1	.	.	.	.	17
COC(=O)C(C)n1cnc2c(nnn2-c2cccc(OC)c2)c1=O (stereo not given)	.	.	.	41.0	19.7
O=C(Nc1ccc2c(c1)OCO2)Nc1ccc(F)cc1F	?	.	.	86.7	65.0
CC1CCN(C(=O)COC(=O)c2ccc(F)c(S(=O)(=O)N3CCOCC3)c2)CC1	.	.	.	.	.

Screening data deposited in PubChem by National Center for Advancing Translational Sciences (NCATS).
